Test results published in PubChem BioAssay AID504558 (Broad Institute, 2011).
The whole screen tested about 350,000 compounds, of which about 2,400 (0.69%) were called active. This is one part of a sample in which actives are shown more often than they occur. Cut-off read from the data, not from the text of the source: active = inhibition above about 41%; inconclusive = no clear call, values can overlap the other calls; inactive = below that.

Assay: EBV LMP1-driven NF-kappaB luciferase reporter inhibitors, primary screen, cell-based, luminescence, single point (AID 504558);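 note: 0% = neutral control wells and 100% = reference inhibitor control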
Settings: LMP1-induced NF-kappaB luciferase reporter cells, at 12.5 µM, stronger effect = higher value
With `COCCCn1c(C(=O)NC2CCCCC2)cc2c(=O)n3cccc(C)c3nc21` the inhibition was 1.22% (inactive).
With `CCC(C)NC(=O)CCCc1ccccc1` (centres undefined) the inhibition was -18% (inactive).
With `CCOc1ccc(N/C=C/C(=O)c2ccccc2)cc1` the inhibition was 82.1% (active).
In the case of `CNC(=O)c1ccc(CN(C)C(=O)c2cc(C3CC3)nc3c2cnn3C(C)C)cc1`, the inhibition is reported as -3.68% (inactive).
In the case of `COc1ccc(-c2cc(C(=O)N/N=C/c3cccnc3)c3ccccc3n2)c(OC)c1`, the inhibition is reported as 1.36% (inactive).
With `O=C(c1cc(-c2cccc(O)c2)on1)N1CCc2ccccc2C1` the inhibition was -0.0205% (inactive).
In the case of `COc1ccc(CNc2ncnc3ccccc23)cc1`, the inhibition is reported as 41.7% (active).
With `C[C@H]1CN([C@@H](C)CO)C(=O)c2cc(C3=CCCCC3)cnc2O[C@@H]1CN(C)C(=O)Cc1ccccc1` the inhibition was 5.28% (inactive).
In the case of `C/C(=N\Nc1nncc2ccccc12)c1ccc(Cl)c([N+](=O)[O-])c1`, the inhibition is reported as -18.4% (inactive).
For `O=C1[C@H]2[C@@H](c3ccc(C(F)(F)F)cc3)N[C@]3(CCCN(Cc4ccc(Br)cc4)C3=O)[C@H]2C(=O)N1Cc1ccccc1`, the inhibition was -24.7% (inactive).
In the case of `CC1C(=O)N(Cc2cn(Cc3ccco3)nn2)CCS(=O)(=O)N1Cc1ccc(-c2cccc(CO)c2)cc1` (centres undefined), the inhibition is reported as 4.76% (inactive).
In the case of `Cc1cccc(NC(=O)C2CCCN2S(=O)(=O)c2ccc(F)cc2)c1C` (centres undefined), the inhibition is reported as -1.63% (inactive).
With `CCOc1ccc(S(=O)(=O)N2CCN(C(=S)NCC3CCCO3)CC2)cc1` (centres undefined) the inhibition was -0.069% (inactive).
With `CC1=C(C(=O)N2CCOCC2)CC(CC(=O)NCc2cccc3ccccc23)C(=O)N1CCC1=CCCCC1` (centres undefined) the inhibition was -1.54% (inactive).
With `S=C(NCC1CCCO1)N1CCN(c2ccc(Cl)c(Cl)c2)CC1` (centres undefined) the inhibition was 10% (inactive).
With `Cc1csc(NC(=O)c2ccc(-c3ccc(Cl)cc3Cl)o2)n1` the inhibition was 5.23% (inactive).
For `Cc1ccc(/C=N/NC(=O)C2=NNC(c3ccccc3)(c3ccccc3)C2)c(O)c1`, the inhibition was 61.6% (active).
In the case of `Cc1ccc(C(=O)NC(C)C(c2cccs2)N2CCOCC2)cc1C` (centres undefined), the inhibition is reported as 3.97% (inactive).
For `CC1=C(C(=O)N2CCOCC2)CC(CC(=O)NCCN2CCOCC2)C(=O)N1CCC1=CCCCC1` (centres undefined), the inhibition was 6.89% (inactive).
In the case of `COc1cc(-c2nnc(NC(=O)CS(=O)(=O)c3ccc(Cl)cc3)o2)cc(OC)c1OC`, the inhibition is reported as 3.37% (inactive).
With `COc1ccc(C(C)(C)C)cc1NC(=O)CN(C)C1=NS(=O)(=O)c2ccccc21` the inhibition was -11.2% (inactive).
In the case of `O=C(c1cc(-c2ccc(O)cc2)on1)N1CCCc2ccccc21`, the inhibition is reported as 83.9% (active).
With `COc1cccc(CNc2nc(C(F)(F)F)nc3ccccc23)c1` the inhibition was -0.361% (inactive).
In the case of `O=C(N=C1SC2CS(=O)(=O)CC2N1Cc1ccccc1)c1ccccc1` (centres undefined), the inhibition is reported as 1.35% (inactive).
For `O=C(O)CCCc1ccccc1`, the inhibition was 65.7% (active).
In the case of `CC1=C(C(=O)Nc2cccc(C(=O)NCC(C)c3ccccc3)c2)SCCO1` (centres undefined), the inhibition is reported as -2.25% (inactive).
In the case of `CCOc1ccc(NC(=S)N2CCC(NC(=O)c3ccccc3)CC2)cc1`, the inhibition is reported as 0.728% (inactive).
For `c1ccc(CNCc2ccc(CNCc3ccccc3)cc2)cc1`, the inhibition was -5.41% (inactive).
With `C[C@H]1NS(=O)(=O)c2cc(Cl)ccc2O[C@@H]1c1ccccc1` the inhibition was -0.001% (inactive).
With `CCN(CC)C(=O)c1sc2nc(-c3ccccc3)ccc2c1N` the inhibition was -15.3% (inactive).
In the case of `O=C(c1ccc2nc(N3CCOCC3)sc2c1)N1CCN(c2ccc(Cl)cc2)CC1`, the inhibition is reported as 3.45% (inactive).
In the case of `CCN(CC)C(=O)C(C)N1c2cccc3cccc(c23)S1(=O)=O` (centres undefined), the inhibition is reported as 11.1% (inactive).
In the case of `C=CCOc1ccccc1CNn1c(C)n[nH]c1=S`, the inhibition is reported as -1.28% (inactive).
For `Nc1ccccc1-c1nc2ccncc2[nH]1`, the inhibition was 2.17% (inactive).
For `COc1ccc(/C=C/c2noc(-c3ccccc3OC(C)=O)n2)cc1`, the inhibition was 9.61% (inactive).
For `O=C1c2ccccc2C(O)N1Cc1ccccc1` (centres undefined), the inhibition was 49.7% (active).
For `Cc1ccc(C2=C/C(=C\c3cccnc3)C(=O)O2)cc1`, the inhibition was 43.1% (active).
For `C[C@H]1CN([C@@H](C)CO)C(=O)CCCn2nncc2CO[C@@H]1CN(C)S(=O)(=O)c1cccc(C#N)c1`, the inhibition was 2.8% (inactive).
For `NS(=O)(=O)c1cccc(NC(=O)CN2CCCc3ccccc32)c1`, the inhibition was -3.3% (inactive).
In the case of `CCc1nnc(NC(=O)c2cc(S(=O)(=O)N3CCCCC3)ccc2C)s1`, the inhibition is reported as 2.74% (inactive).
For `CCOC(=O)CN/C=C(\C#N)c1ccc(F)cc1`, the inhibition was 1.95% (inactive).
For `O=S1(=O)CCN(C2CCCCCCCCCCC2)CC1`, the inhibition was 3.93% (inactive).
With `O=C(Nc1cccc2ccccc12)NC1CC1` the inhibition was -3.72% (inactive).
In the case of `C[C@@H]1CN([C@@H](C)CO)S(=O)(=O)c2ccc(C#Cc3cccc(F)c3)cc2O[C@H]1CN(C)S(=O)(=O)c1cn(C)cn1`, the inhibition is reported as 5.98% (inactive).
In the case of `COc1cccc(-n2c(=S)[nH]c3c(oc4ccccc43)c2=O)c1`, the inhibition is reported as -10.2% (inactive).
With `COc1cccc(/C=C/c2ccc3ccccc3n2)c1OC(C)=O` the inhibition was 56.9% (active).
With `COc1ccc(CCN=C2SCC(=O)N2Cc2ccccc2)cc1OC` the inhibition was 6.74% (inactive).
In the case of `Cc1ccc(-c2nnn(CC(=O)N(Cc3ccco3)C(C(=O)NC(C)(C)C)c3ccncc3)n2)o1` (centres undefined), the inhibition is reported as 54.6% (active).
In the case of `Cc1cccc(-n2ncc3c(=O)[nH]c(SCC(=O)Nc4cc(C)on4)nc32)c1`, the inhibition is reported as -3.93% (inactive).
With `CC(C)=CCc1ccc(O)c(=O)cc1C(C)C` the inhibition was 52.9% (active).
In the case of `C[C@@H]1CCCCO[C@H](CN(C)Cc2ccccc2)[C@@H](C)CN([C@H](C)CO)C(=O)c2cc(NS(=O)(=O)c3ccc(Cl)cc3)ccc2O1`, the inhibition is reported as -0.347% (inactive).
In the case of `O[C@@H]1C[C@H](c2ccccc2)N(Cc2cccs2)C[C@H]1n1cc(C2CC2)nn1`, the inhibition is reported as -8.56% (inactive).
With `CCN(Cc1ccncc1)C(=S)Nc1ccccc1C` the inhibition was 0.031% (inactive).
With `O=C(OCc1cn([C@@H]2C[C@H](c3ccc(Cl)cc3)N(Cc3cccs3)C[C@H]2O)nn1)c1ccccc1` the inhibition was 3.08% (inactive).
With `COc1ccccc1C(=O)Nc1cccc(C(=O)N2CCOCC2)c1` the inhibition was -6.8% (inactive).
In the case of `CCCCN(C(C)=O)c1ccc2c(c1)C1CC2CCN1Cc1ccccc1` (centres undefined), the inhibition is reported as 2.88% (inactive).
For `O=C(CCN1CCN(C/C=C/c2ccccc2)CC1)Nc1ccccc1Cl`, the inhibition was 5.35% (inactive).
For `COc1cccc(/C=C/C(=O)Nc2ccc3c(c2)OCCO3)c1`, the inhibition was 58.7% (active).
For `CC(C)[C@H](NC(=O)c1ccccc1F)C(=O)Nc1cccc(S(=O)(=O)N2CCOCC2)c1`, the inhibition was -8.03% (inactive).
For `C=CCn1c(C)cc(C2=NNC(=NCC)SC2)c1C`, the inhibition was 86.2% (active).
With `O=c1oc2ccccc2cc1-c1cn(-c2ccccc2)c(=S)[nH]1` the inhibition was 73.5% (active).
For `Cc1ccc(S(=O)(=O)N2C[C@H]3n4c(=O)ccc(=O)n4C[C@H](OC(=O)NC4CCCC4)[C@@]3(O)C2)cc1`, the inhibition was 0.795% (inactive).
With `Cc1ccccc1-n1nc(C)c2cc(C(=O)NC3CC3)sc21` the inhibition was 48.8% (active).
With `CC1(C2CC2)NC(=O)N(CC(=O)N2CCN(c3ccccc3F)CC2)C1=O` (centres undefined) the inhibition was -9.22% (inactive).
In the case of `Clc1ccc2nc(-c3ccccc3)nc(C(Cl)Cl)c2c1`, the inhibition is reported as 86.7% (active).
With `COCc1nnc(NC(=O)c2ccc3c(c2)OCO3)s1` the inhibition was 7.49% (inactive).
In the case of `CC(CN1CCOCC1)OC(=O)c1ccc(Cl)cc1Cl` (centres undefined), the inhibition is reported as -3.67% (inactive).
In the case of `CC(C)CCC(=O)Nc1cc(S(=O)(=O)N2CCOCC2)ccc1N1CCCC1`, the inhibition is reported as 0.721% (inactive).
With `O=C(O)CCC(=O)N(Cc1ccccc1)Cc1ccccc1` the inhibition was -12% (inactive).
For `O=C1CCC(C(=O)OCC(=O)Nc2ccc(OC(F)F)cc2)=NN1`, the inhibition was -2.22% (inactive).
In the case of `Cc1ccc(-c2nnn(CC(=O)N(CCO)C(C(=O)NC(C)(C)C)c3ccncc3)n2)cc1` (centres undefined), the inhibition is reported as -24.9% (inactive).
With `Cc1ccccc1-c1ccc2c(c1)O[C@@H](CN(C)Cc1ccc(C(=O)O)cc1)[C@@H](C)CN([C@H](C)CO)S2(=O)=O` the inhibition was 1.79% (inactive).
With `COc1ccccc1C(=O)NC(=S)Nc1ccc(N2CCOCC2)cc1` the inhibition was 2.08% (inactive).
With `C[C@H]1CN([C@@H](C)CO)C(=O)CCCn2cc(nn2)CO[C@@H]1CN(C)S(=O)(=O)c1cccs1` the inhibition was 5.02% (inactive).
In the case of `COc1cccc(/C=N\Nc2nncc(-c3ccccc3)n2)c1`, the inhibition is reported as -5.65% (inactive).
In the case of `CCN(CC)C(=O)C1=C(C)N(Cc2ccc(F)cc2)C(=O)C(CC(=O)NC2CCCC2)C1` (centres undefined), the inhibition is reported as 5.32% (inactive).
With `S=C(NN=Cc1ccccn1)Nc1ccccn1` the inhibition was 76.3% (active).
In the case of `CCOC(=O)C1CCN(C(=O)CC2C(=O)N(Cc3ccccc3)C(C)c3nc4ccccc4n32)CC1` (centres undefined), the inhibition is reported as 14.1% (inactive).
In the case of `COc1ccc(CN2C(=O)C(CC(=O)NC3CCCCC3)CC(C(=O)N3CCOCC3)=C2C)cc1` (centres undefined), the inhibition is reported as 1.44% (inactive).
In the case of `O=C(Nc1cc(F)ccc1F)c1ccc2c(=O)n3c(nc2c1)CCC3`, the inhibition is reported as -23.7% (inactive).
For `c1c2c(cc3sc(N4CCCCC4)nc13)OCCO2`, the inhibition was 58% (active).
With `COc1ccc(OC)c(C(=O)NC2CCCc3c2cnn3-c2cc(C)cc(C)c2)c1` (centres undefined) the inhibition was -16.3% (inactive).
For `CCN1C[C@@H]2[C@@H]3C(=O)N(Cc4ccccc4)C(=O)[C@@H]3[C@](Cc3ccccc3)(C(=O)OC)N2C1=NC1CCCCC1`, the inhibition was 0.675% (inactive).
With `C=C(C)C(=O)O[C@H]1C/C(C)=C\C(=O)/C=C(\C)[C@H](O)[C@@H]2OC(=O)C(=C)[C@@H]21` the inhibition was 88.8% (active).
With `COc1ccc(C(=O)N/N=C(\C)CC(=O)Nc2ccc(Cl)cn2)cc1` the inhibition was -1.25% (inactive).
With `CC1CCCC(NC(=O)COC(=O)c2ccccc2C(=O)N(C)C2CCCCC2)C1C` (centres undefined) the inhibition was -11.2% (inactive).
With `COc1ccc(CN2C(=O)C(CC(=O)NCc3cccc4ccccc34)CC(C(=O)N3CCOCC3)=C2C)cc1` (centres undefined) the inhibition was 1.6% (inactive).
With `Cc1cc(C)nc(-n2nc(C)cc2NC(=O)c2ccc(F)cc2F)n1` the inhibition was -4.13% (inactive).
In the case of `Cc1cc(Nc2ccc(Br)cc2)nc2ccccc12`, the inhibition is reported as -19.5% (inactive).
